# Measurements reported in publication PMC4552634, “A New Set of Chemical Starting Points with Plasmodium falciparum Transmission-Blocking Potential for Antimalarial Drug Discovery” (PLoS ONE, 2015).
# Screen size: about 13,000 compounds; about 3,200 (25%) showed an effect of 50% or more. The list shows a part of the results.
# System: P. falciparum stage V gametocytes
# Design: BacTiter-Glo ATP luminescence viability of purified stage V gametocytes in 384-well plates, per cent inhibition versus DMSO
# Conditions: 48 h, 5 µM; inhibitor
row,SMILES,% Inhibition [%]
1,COC(=O)Nc1cc(C(F)(F)F)ccc1N1CCCC(NS(=O)(=O)c2ccc(C(C)(C)C)cc2)C1 (stereo not drawn) [TCMDC-134158],-30.72
2,Cc1ccc(NC(=O)N2CCN(CCCCCNC(=O)/C=C/c3ccc(Cl)c(Cl)c3)CC2)cc1C [TCMDC-135732],-3.92
3,CC(C)Cn1ccc2c3c(N)nc(N)nc3ccc21 [TCMDC-137997],21
4,COc1ccc2c(C)cc(NCCCN(C)C)nc2c1 [TCMDC-124046],8.685
5,COc1ccc2nccc([C@@H](O)CN3CCC(NC(=O)c4ccc5nc(-n6cccc6)sc5c4)CC3)c2c1 [TCMDC-141027],-24.62
6,CCOC(=O)C1=C(C)NC2=C(C(=O)C(C(=O)OC)C(C)C2)C1c1cc(Br)c(OCC)c(OC)c1 (stereo not drawn) [TCMDC-125139],94.17
7,Nc1ncc(-c2ccccc2)cc1-c1nc2cc(Cl)c(F)cc2[nH]1 [TCMDC-138783],-16.12
8,CCOC(=O)CC[C@H](NC(=O)c1ccc(NS(=O)(=O)c2ccc(-c3cnc(N)[nH]c3=O)cc2)cc1)C(=O)OCC [TCMDC-137679],3.183
9,CC(Nc1ccc2c(c1)CCC2)C(=O)Nc1cc(C(F)(F)F)ccc1N1CCOCC1 (stereo not drawn) [TCMDC-124858],33.49
10,COc1ccc(COc2c(OC)cc(Cc3cnc(N)nc3N)cc2OC)cc1 [TCMDC-138619],7.542
11,Cc1cc(-c2nc3ccc(N4CCN(C)CC4)cc3[nH]2)nn1Cc1cc(Cl)ccc1OCC(C)C [TCMDC-136722],42.92
12,CCCN(Cc1nnc(-c2cccs2)o1)C(=O)CSc1nnnn1-c1ccc(C)c(C)c1 [TCMDC-125240],7.835
13,COCCN1CCN(Cc2ccc(-c3ccc(-c4nc5ccc(F)cc5[nH]4)cc3)cc2)CC1 [TCMDC-133022],-25.91
14,O=C(Nc1cccc(-c2ccc(-c3nc4cc(F)ccc4[nH]3)s2)c1)c1ccncc1 [TCMDC-136968],-9.65
15,Cc1[nH]c2ccccc2c1CC1CCN(CC2CCN(C(=O)/C=C/c3ccc(Cl)c(Cl)c3)CC2)CC1 [TCMDC-140128],-40.98
16,C=CCOc1ccc(C2C(C(=O)OC)=C(C)NC3=C2C(=O)c2ccccc23)cc1OC (stereo not drawn) [TCMDC-125383],-17.47
17,N#CC(c1cccc(Cl)c1)c1ccc2c(C(F)(F)F)cc(C(F)(F)F)nc2n1 (stereo not drawn) [TCMDC-125544],14.86
18,O=C(Cc1cnc[nH]1)Nc1cccc(-c2cccc(-c3nc4ccccc4[nH]3)c2)c1 [TCMDC-136940],-12.56
19,COc1cccc(CNC(=O)NC2CCN(c3ccnc(Nc4ccc(F)cc4)n3)C2)c1 (stereo not drawn) [TCMDC-133604],-32.96
20,Cc1ccc2nc3c(cc(C(=O)NCc4ccccc4)c(=N)n3CCCn3ccnc3)c(=O)n2c1 [TCMDC-124377],6.883
21,NCC(=O)NC12CC3CC(CC(C3)C1)C2 [TCMDC-131419],-2.875
22,CCCCCCCCOc1c(OCC)cc(Cc2cnc(N)nc2N)cc1OCC [TCMDC-137175],-7.172

row,SMILES,% Inhibition [%]
1,CCCCCC(=O)N1CCOC(CCN2CCc3c(c4ccccc4n3C)C2)(c2ccc(Cl)c(Cl)c2)C1 (stereo not drawn) [TCMDC-135564],-20.19
2,CCOc1cc(C(=O)NCCc2ccc(Cl)c(Cl)c2)ccc1-c1nc2ccc(Cl)cc2[nH]1 [TCMDC-140905],-12.3
3,COc1cc2c(cc1OC)C(C)(C)CN1Cc3c(c(CO)c(OC)c(OC)c3OC)CC21 (stereo not drawn) [TCMDC-137250],-48.53
4,NS(=O)(=O)NCCCN1CCN(c2ccccc2)CC1 [TCMDC-141997],27.05
5,Fc1ccc2nc(-c3ccc(-c4cccc(CN5CCC(CCN6CCCCC6)CC5)c4)cc3)[nH]c2c1 [TCMDC-133933],114
6,CCc1cn(CC(=O)N(CCOc2ccc(-c3ccc(C(F)(F)F)cc3)cc2)CCN(CC)CC)c(SCc2ccc(F)cc2)nc1=O [TCMDC-140925],116.2
7,Nc1nc(N)c2c(ccc3c2ccn3CCCF)n1 [TCMDC-138623],32.47
8,O=C(NCCCCCN1CCC(c2c[nH]c3ccccc23)CC1)c1ccc(-c2cccnc2)cc1 [TCMDC-139183],113.1
9,O=S(=O)(Nc1cccc(CCN2CCC(N3CCCCC3)CC2)c1)c1cccc2ccccc12 [TCMDC-134069],73
10,O=C(NCC1CCC(C(=O)O)CC1)c1ccc(/C=C/C(=O)N2CCc3ccccc3C2c2ccc3c(c2)OCO3)cc1 (stereo not drawn) [TCMDC-138267],-9.047
11,CC(C)n1cc(CN2CCCC(C(=O)Nc3cccc(-c4cc5ccccc5[nH]4)c3)C2)cn1 (stereo not drawn) [TCMDC-124681],-62.3
12,N#Cc1ccc(-c2ccc(C(=O)NCCCCN3CCC(c4ccc5c(c4OCc4ccncc4)CCCC5)CC3)cc2)cc1 [TCMDC-138732],54.86
13,Cc1nc(N)nc(N)c1OCCCOc1cccc(Cl)c1Cl [TCMDC-131369],-7.285
14,COc1cc(Cc2cnc(N)nc2N)cc(OCCCCCC(N)=O)c1OC [TCMDC-137361],38.24
15,CN1CCN(Cc2cc(NC(=O)c3ccc(-c4ccc(Cl)cc4Cl)cc3)ccc2-c2ccccc2)CC1 [TCMDC-138839],21.61
16,CCC(CC)OC(=O)C(C)c1cccc(C(=O)c2ccccc2)c1 (stereo not drawn) [TCMDC-138666],-7.418
17,COc1ccc2nc(C)cc(Nc3ccc(N4CCN(C)CC4)cc3)c2c1 [TCMDC-125813],1.536
18,CCCc1ccc(C(=O)N2C(c3nccs3)C(C(N)=O)CC2(CC(C)C)C(=O)O)cc1 (stereo not drawn) [TCMDC-138717],-10.33
19,CCN1CCN(c2cc(C)c3cc(NC(=O)c4cccc(OC)c4)ccc3n2)CC1 [TCMDC-125573],10.75
20,O=C(NC1CCN(Cc2ccsc2)CC1)c1ccc(-c2cccc(C(F)(F)F)c2)s1 [TCMDC-134366],17.83
21,COc1cc2ncnc(Nc3ccc(OCc4ccccc4)c(I)c3)c2cc1OC [TCMDC-131944],-25.01
22,CCCOc1cc(O)c(-c2n[nH]c(C)c2Oc2ccccc2)cc1CC [TCMDC-125714],-75.18

row,SMILES,% Inhibition [%]
1,Cc1cc(N[C@@H](Cc2ccccc2)C(=O)NCc2cccs2)nc(NCC2CCCCC2)n1 [TCMDC-134930],-30.67
2,C=C[C@H]1CN2CC[C@H]1C[C@H]2[C@H](O)c1cc(-c2ccc(Cl)cc2)nc2ccc(OC)cc12 [TCMDC-139009],109.5
3,COc1cc2c(cc1C(F)(F)F)N(C(=O)Nc1cc(OC(F)(F)F)cc(-c3cccnc3)c1)CC2 [TCMDC-139046],-1.066
4,O=C(C1COc2ccccc2O1)N(CCCn1ccnc1)Cc1csc(-c2ccc(CNCc3ccccc3)cc2)n1 (stereo not drawn) [TCMDC-141813],25.07
5,CCC(O)c1ccc(Br)cc1NC(=O)c1cccc(Cl)c1 (stereo not drawn) [TCMDC-125394],16.03
6,CCN(CC)CCCN(CCCN(CC)CC)c1cc(C)nc(Nc2ccc(Br)cc2)n1 [TCMDC-138007],66.18
7,O=C(/C=C/c1ccc(Cl)c(Cl)c1)NCCCCCCN1CCCN(C(=O)Nc2ccc(F)c(F)c2)CC1 [TCMDC-135938],-42.76
8,COc1ccc(NC(=O)c2cccc(Br)c2)cc1N1CCN(CCCCCCCN2CCN(c3cc(NC(=O)c4cccc(Br)c4)ccc3OC)CC2)CC1 [TCMDC-139020],104.8
9,CC1CCCN1Cc1ccc(-c2ccc3c(=O)cc(CCc4cccc(F)c4F)n(CC(=O)N(C)Cc4ccc(-c5ccc(C(F)(F)F)cc5)cc4)c3n2)cc1 (stereo not drawn) [TCMDC-136564],30.5
10,O=C(/C=C/c1ccc(Cl)c(Cl)c1)NCCCCCN1CCN(C(=O)Nc2ccc(C(F)(F)F)cc2)CC1 [TCMDC-135734],-55.55
11,O=C(/C=C/c1ccc(Cl)c(Cl)c1)NCCCCCN1CCCC(CNC(=O)c2sc3ccccc3c2Cl)C1 (stereo not drawn) [TCMDC-139583],81.46
12,CN(C)c1ccc(C=Cc2nc(=O)c3ccccc3o2)cc1 [TCMDC-123870],44.95
13,O=C(Cn1c(CCc2cccc(F)c2F)cc(=O)c2ccccc21)N(CCN1CCCC1)Cc1ccc(-c2ccc(C(F)(F)F)cc2)cc1 [TCMDC-141120],-20.2
14,CCCCCN1CCCC(CNS(=O)(=O)c2ccc(C(=O)Nc3ccc(C(F)(F)F)cc3)cc2)C1 (stereo not drawn) [TCMDC-133679],-5.047
15,CN1CCCC(CN2CCN(Cc3ccc(-c4cccc(-c5nc6ccc(F)cc6[nH]5)c4)cc3)CC2)C1 (stereo not drawn) [TCMDC-133883],67.8
16,Cc1cccc2[nH]c(-c3cccc(-c4cccc(NC(=O)c5ccc(=O)[nH]n5)c4)c3)nc12 [TCMDC-137033],-59.71
17,COc1ccc(CNCc2cccc(-c3ccc(-c4nc5ccccc5[nH]4)s3)c2)cc1.O=C(O)C(F)(F)F [TCMDC-132733],7.28
18,C=CCNC(CCCCC)c1ccc(OCCOc2ccc(C(CCCCC)NCC=C)cc2)cc1 (stereo not drawn) [TCMDC-137483],106.6
19,CC(C)(O)CC(C)(C)c1cc(Cl)ccc1O [TCMDC-131708],-16.74
20,NCCCOc1cnc(-c2ccccc2)c2nc(-c3nonc3N)n(CCc3ccccc3)c12 [TCMDC-136216],116.7
21,O=C(NCCc1ccccc1)[C@H](Cc1ccccc1)Nc1ccnc(NCC2CCCCC2)n1 [TCMDC-134711],29.07
22,CCC(C)NS(=O)(=O)c1ccc2nc(Nc3ccc(C)c(Cl)c3)n(C(C)C(C)C)c2c1 (stereo not drawn) [TCMDC-134310],-65.92
